Laboratory results as given in PubChem BioAssay (NCI).
This is part of a sample that, as a whole, favours compounds with a hit. Of some 83,000 tested, about 20% had one in any assay.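 Interpretation: 100, growth as untreated; towards 0, rising growth inhibition; 0, no net growth; 0 to -100, cell death. Compounds scoring below 10 were considered active.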 Calls of active or inactive are those of the source.

How the values were obtained:
Experiment in all cases: NCI-60 one-dose screen, 48 h (100 = growth as untreated, 0 = no growth, -100 = all killed)
Conditions in all cases: 10 µM unless noted
[1] = system: SR leukemia
[2] = system: RPMI-8226 leukemia
[3] = system: OVCAR-8 ovarian
[4] = system: OVCAR-5 ovarian
[5] = system: OVCAR-4 ovarian
[6] = system: SK-OV-3 ovarian
[7] = system: IGROV1 ovarian
[8] = system: OVCAR-3 ovarian
[9] = system: HS 578T breast
[10] = system: NCI/ADR-RES ovarian

Measured: growth

COc1ccc(/C(=C/c2ccc3ccccc3c2)c2nn[nH]n2)cc1OC
inactive: [1] 15% | [2] 16.6% | [3] 40.5% | [4] 60% | [5] 62.7% | [6] 39% | [7] 48.7% | [9] 36.5%
active: [8] -17.3% | [10] -15.4%

CCCCOc1ccc(NC(=O)n2nc(NC(C)=O)c3cc(NC(C)=O)ccc32)cc1
inactive: [1] 88.4% | [2] 76.9% | [3] 92.5% | [4] 114% | [5] 106% | [6] 117% | [7] 95.3% | [8] 98% | [9] 103% | [10] 105%

CCNS(=O)(=O)c1ncnc2nc[nH]c12
inactive: [1] 101% | [2] 92% | [3] 114% | [4] 102% | [5] 102% | [6] 108% | [7] 96.9% | [8] 113% | [9] 144% | [10] 99.7%

CC(=O)C1=C(O)C=C2Oc3c(C(=O)/C=C/c4c(Cl)cccc4Cl)c(O)c(C)c(O)c3[C@]2(C)C1=O
active: [1] -31% | [2] -17.7% | [3] -18.9% | [4] -3.17% | [5] 7.41% | [6] -30.9% | [7] -8.78% | [8] -30.6% | [9] -18.1% | [10] -23.4%

CC/C(=C(\c1ccc(O)cc1)c1ccc(OCCN(C)CCN(C)C(=O)CCCCC(=O)c2c(C)[nH]c(/C=C3\N=C(c4ccc[nH]4)C=C3OC)c2C)cc1)c1ccccc1
inactive: [2] 63.1% | [3] 85.4% | [4] 108% | [5] 77.7% | [6] 123% | [7] 89.5% | [8] 89.4% | [9] 97.8% | [10] 97.4%
active: [1] 9.77%

COc1cc(-c2cc(-c3nc4ccc(Cl)cc4[nH]3)[nH]n2)cc(OC)c1OC
active: [2] 9.58% | [3] 3.73%
inactive: [1] 41.9% | [4] 97.3% | [5] 32.2% | [6] 61.7% | [7] 44.3% | [8] 57.8% | [9] 84.2% | [10] 20%

COc1cc(NC(N)=NCC(C)(C)COc2ccc(C(F)(F)F)cc2)cnc1C#N
inactive: [1] 49.8% | [2] 46% | [3] 81.8% | [4] 65% | [5] 65.8% | [6] 66.4% | [7] 43.9% | [8] 67.5% | [9] 31.6% | [10] 70.2%

CC/C=C\C[C@H](O)C/C=C1/C(=O)C=C[C@@H]1C/C=C\CCCC(=O)OC(C)C
active: [1] -27% | [2] -21.6% | [3] 5.63% | [4] 9.35% | [7] -2.92% | [8] -39.6% | [10] 6.4%
inactive: [5] 23.3% | [6] 16.4% | [9] 53.9%

O=C(N/N=C/c1ccc(O)cc1O)c1cccnc1
active: [1] -6.2% | [3] -8.42%
inactive: [2] 44.6% | [4] 77.6% | [5] 32.6% | [6] 46.8% | [7] 44.3% | [8] 19.8% | [9] 71.6% | [10] 19.1%

CC(C)Oc1nc2c(c(=O)n(C)c(=O)n2C)n1C
inactive: [1] 104% | [2] 105% | [3] 103% | [4] 106% | [5] 115% | [6] 102% | [7] 102% | [8] 110% | [9] 116% | [10] 98.1%

O=C(CN1CCOCC1)Nc1ccc(Cn2nnc3c2C(=O)c2nnn(Cc4ccc(NC(=O)CN5CCOCC5)cc4)c2C3=O)cc1
active: [1] -21.3% | [2] -18.9% | [3] -58.3% | [4] -21.9% | [5] -93.4% | [6] 0.088% | [7] -41.4% | [8] -19%
inactive: [9] 11.6% | [10] 103%

CC[C@@H](C)OC(=O)c1nn(C(C)=O)c2ccccc12
inactive: [1] 110% | [2] 107% | [3] 92.7% | [4] 101% | [5] 103% | [6] 114% | [7] 110% | [8] 112% | [9] 106% | [10] 94.2%

COc1ccc(C(=O)/C=C/c2c(Cl)c3c(c(OC)c2Cl)OCC(=O)N3)cc1
active: [1] 3.68% | [2] 3.79% | [3] 6.16%
inactive: [4] 76.8% | [5] 47.2% | [6] 77.9% | [7] 63.1% | [8] 10.9% | [9] 39.4% | [10] 19.4%

CCN(CC)CC#CCOC(=O)[C@]1(C)CCC[C@@]2(C)[C@H]1CC(C=O)=C1C=C(C(C)C)CC[C@@H]12
inactive: [1] 20.1% | [2] 27.8% | [3] 73.5% | [4] 82.7% | [5] 69.5% | [6] 73.4% | [7] 63.2% | [8] 69.1% | [9] 67.1% | [10] 70.9%

COc1cc(/C=N\NC(=O)CN2CCN(c3cc4c(cc3F)c(=O)c(C(=O)N/N=C/c3ccc(O)c(OC)c3)cn4C3CC3)CC2)ccc1O
inactive: [1] 33.9% | [2] 31.2% | [3] 61.7% | [4] 98.2% | [5] 47.8% | [6] 106% | [7] 63.7% | [8] 14.4% | [9] 63.5% | [10] 99.9%

Cc1ccc(/C=C2\Oc3cc(OCC(=O)c4ccc(Cl)cc4)ccc3C2=O)cc1
inactive: [1] 94.7% | [2] 248% | [3] 92.9% | [4] 102% | [5] 119% | [6] 115% | [7] 57.1% | [8] 94.9% | [9] 95.4% | [10] 102%

COc1cc(-c2cnc3nonc3n2)c(OC)c2c1OCO2
inactive: [1] 50.1% | [2] 65.7% | [3] 97.8% | [4] 124% | [5] 75.3% | [6] 105% | [7] 82.7% | [8] 76.9% | [9] 105% | [10] 99.3%

COc1ccc(C2c3ccc4ccccc4c3Oc3ncnc(N)c32)cc1 (stereo not given)
inactive: [1] 46% | [2] 86% | [3] 92.8% | [4] 97.9% | [5] 89% | [6] 62.1% | [7] 64.3% | [8] 88% | [9] 82.2% | [10] 74.7%

COc1ccc2nc3cc(Cl)ccc3c(N3CCN(c4ccnc(N5CCN(C)CC5)n4)CC3)c2c1
inactive: [2] 11.2% | [3] 41.2% | [4] 81.4% | [5] 46.2% | [6] 87.2% | [7] 72.9% | [9] 106% | [10] 84.9%
active: [1] -26.9% | [8] -39.4%

O=C1O[C@H]([C@H](O)CO)C(O)=C1O
inactive: [1] 88.5% | [2] 99.1% | [3] 97% | [4] 101% | [5] 119% | [6] 112% | [7] 104% | [8] 104% | [9] 117% | [10] 96.6%

COc1ccc(N(Cc2cc(OC)c(OC)c(OC)c2)C2OC(=O)c3ccccc32)cc1 (stereo not given)
active: [8] -18.4%
inactive: [1] 12.1% | [2] 10.6% | [3] 22.1% | [4] 65.5% | [5] 62.7% | [6] 13.3% | [7] 36.3% | [9] 22.1% | [10] 10.1%

CCOc1ccc(Nc2nc(-c3c(C)nc4ncccn34)cs2)cc1
inactive: [3] 16.5% | [4] 20.7% | [5] 39.6% | [7] 33.7% | [9] 34.1%
active: [1] 6.09% | [2] -9.92% | [6] 3.86% | [8] -20.9% | [10] 8.95%

Cn1c2ccccc2c2c3c(c4c5ccccc5[nH]c4c21)C(=O)N(N)C3=O
inactive: [2] 57.2% | [3] 66.7% | [4] 89.3% | [5] 73% | [6] 74% | [7] 72.7% | [8] 69.6% | [9] 79.5% | [10] 71.6%
active: [1] 5.54%

COc1ccc(S(=O)(=O)NCCNc2nccc(-c3c(-c4cccc([N+](=O)[O-])c4)nc4sccn34)n2)cc1
inactive: [1] 78.4% | [2] 74% | [3] 83.7% | [4] 126% | [5] 63.1% | [6] 102% | [7] 67.3% | [8] 88.3% | [9] 91.1% | [10] 82%

CCc1ccc(C(c2ccc(CC)cc2)C(Cl)(Cl)CCl)cc1
inactive: [1] 103% | [2] 93.6% | [3] 110% | [4] 99.9% | [5] 86.9% | [6] 105% | [7] 76.6% | [8] 86.3% | [9] 65.4% | [10] 91.3%

COc1cc(C2CC(=O)Nc3c2c(C)nn3-c2nc3ccccc3[nH]2)cc(OC)c1OC (stereo not given)
inactive: [1] 83.8% | [2] 108% | [3] 103% | [4] 103% | [5] 107% | [6] 111% | [7] 85.1% | [8] 115% | [9] 94.5% | [10] 98.7%

C/C(Cc1ccc(Cl)cc1)=C(\c1ccc(OCCN2CCCCCC2)cc1)c1ccc(OC(=O)C2CCCCC2)cc1
active: [1] -0.529%
inactive: [2] 37.2% | [3] 66.2% | [4] 73.4% | [5] 80.6% | [6] 88.1% | [7] 46.8% | [8] 71.8% | [9] 56.3% | [10] 70.4%
